Gli-Sufu antag – blocks Gli-Sufu signaling in a luciferase reporter; Sufu-KO-LIGHT fibroblasts, Gli luciferase reporter luminescence; inhibition, % at 5 µM; 0.74% of 340,000 active; AID 588413;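 active means inhibition above about 55%, limit read from the data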;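 further: 0% = DMSO-treated cells and 100% = wells with medium but no cells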
Mdm2 MdmX PPI – inhibitors of human Mdm2/MdmX interaction; inhibition, % at 8 µM; SaOS-2 split-luciferase Mdm2/MdmX complementation, luminescence; 3% of 330,000 active; O15151+Q00987;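 active means inhibition of at least 50% at 8 µM in the primary screen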
Target sequence (O15151 whole entry, looked up): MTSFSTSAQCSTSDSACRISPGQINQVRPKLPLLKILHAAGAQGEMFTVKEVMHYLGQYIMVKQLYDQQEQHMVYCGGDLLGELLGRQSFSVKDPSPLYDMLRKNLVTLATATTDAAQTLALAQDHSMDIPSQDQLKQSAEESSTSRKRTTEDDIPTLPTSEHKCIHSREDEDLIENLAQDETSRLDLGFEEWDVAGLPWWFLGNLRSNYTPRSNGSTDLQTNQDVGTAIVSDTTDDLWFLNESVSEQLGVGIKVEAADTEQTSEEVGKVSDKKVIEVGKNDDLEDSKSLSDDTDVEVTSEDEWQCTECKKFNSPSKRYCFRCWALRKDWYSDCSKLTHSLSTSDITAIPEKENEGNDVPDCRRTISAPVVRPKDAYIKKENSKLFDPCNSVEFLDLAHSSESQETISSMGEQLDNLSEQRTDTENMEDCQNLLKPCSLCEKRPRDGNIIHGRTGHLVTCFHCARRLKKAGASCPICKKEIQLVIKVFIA
Target sequence (Q00987 whole entry, looked up): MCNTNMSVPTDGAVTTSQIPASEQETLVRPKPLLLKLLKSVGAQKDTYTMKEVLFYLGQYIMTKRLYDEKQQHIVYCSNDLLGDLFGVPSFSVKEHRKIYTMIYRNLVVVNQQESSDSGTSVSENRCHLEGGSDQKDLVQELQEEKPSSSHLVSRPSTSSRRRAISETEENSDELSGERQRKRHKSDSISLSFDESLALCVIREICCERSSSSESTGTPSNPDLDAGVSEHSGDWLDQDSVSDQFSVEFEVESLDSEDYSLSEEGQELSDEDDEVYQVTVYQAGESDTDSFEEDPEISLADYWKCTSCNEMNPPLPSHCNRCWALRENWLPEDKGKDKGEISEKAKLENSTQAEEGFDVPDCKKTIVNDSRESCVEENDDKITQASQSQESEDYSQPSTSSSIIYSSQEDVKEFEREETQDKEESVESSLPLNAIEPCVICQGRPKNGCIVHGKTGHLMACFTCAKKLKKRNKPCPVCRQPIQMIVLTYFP
CSC inhib – blocks cancer stem cells | cancer stem cell-like cells viability, luminescence | inhibition, % at 7.5 µM | 1.1% of 300,000 active | AID 2717; in the data active means inhibition above about 75%; tested in HMLE shEcad cells
GRIN3A LBD mod – modulates the human NR3A ligand-binding domain. NR3A LBD differential scanning fluorimetry, Tm shift; 0% = protein alone, 100% = glycine-bound protein. Tm shift relative to glycine control, % at 25 µM. 2.5% of 340,000 active. AID 1259313;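 active means melting temperature shift of at least 10% of the positive control shift, at one fixed dose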
MPTP block – inhibitors of mitochondrial permeability transition pore | 1.4% of 360,000 active | isolated mouse mitochondria, Ca2+ swelling absorbance, 30 min | inhibition, % at 10 µM | AID 602449;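 active means inhibition of 50% or more, scaled per plate between neutral and stimulator controls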;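 further: 0% = DMSO wells given calcium and 100% = 1 mM EGTA wells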
Beta apoptosis – beta cell apoptosis inhibition; protection from apoptosis, % (no concentration beside the values); 0.8% of 300,000 active; AID 435005; INS-1E cytokine-induced death, ATP luminescence, 48 h; percent of positive-control rescue, neutral wells zero;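 active means Every replicate reaches about 75%, or at least half do and their mean reaches it too, limit read from the data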;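 further: 0% = cytokine-treated negative control wells and 100% = positive control rescue; higher means more ATP so stronger rescue from cytokine killing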
Mdm2-MdmX conf – human Mdm2/MdmX binding inhibition, confirmed | AID 489028 | shares compounds with Mdm2 MdmX PPI | luminescent assay | 55% of 10,000 active | inhibition, % at 8 µM; in the data active means inhibition above about 40%
FLuc counter – inhibits full-length luciferase, flagging false Mdm2/MdmX hits; shares compounds with Mdm2 MdmX PPI; SaOS-2 full-length luciferase counterscreen, luminescence; inhibition, % at 8 µM; 77% of 6,200 active;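 active means mean inhibition at 8 µM reaching about 37%, which flags the compound as non-specific, limit read from the data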;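 further: p53-null SaOS-2 cells with luciferase driven by a doxycycline-inducible promoter; compound on cells about two nights before reading with doxycycline added after day one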
* hit, by the source's call. Sampled rows, rich in hits. Any-hit rate of the full collection: about 6.6%.

C=CC[C@@H](CC(=O)N(CCO)Cc1ccccc1)C(=O)N[C@@H](COC(=O)[C@@H](CC=C)Cc1ccc(F)cc1)Cc1c[nH]c2ccccc12 was read as Gli-Sufu antag 16, Mdm2 MdmX PPI 76*, GRIN3A LBD mod 4, MPTP block 1, Beta apoptosis -7 and Mdm2-MdmX conf 21.
For CCN1CCN(c2cc(C)c3cc(NC(=O)c4ccc5c(c4)OCO5)ccc3n2)CC1 the results were Gli-Sufu antag -5, Mdm2 MdmX PPI 71*, CSC inhib 13, GRIN3A LBD mod -4, MPTP block 1, Beta apoptosis 0, Mdm2-MdmX conf 50* and FLuc counter 84*.
`COc1ccc(CCN(C)C(=O)c2c(C)nn(-c3ccccc3)c2C)cc1OC` gave Gli-Sufu antag -5, Mdm2 MdmX PPI -10, CSC inhib -8, GRIN3A LBD mod -1, MPTP block -1 and Beta apoptosis -1.
Screening COc1ccc(-c2csc(C)n2)cc1Br returned Gli-Sufu antag -23, Mdm2 MdmX PPI -20, CSC inhib 8, GRIN3A LBD mod -3, MPTP block -3 and Beta apoptosis -7.
Screening COc1ccc(NC(=O)/C(=C\c2ccccc2)NC(=O)c2ccco2)cc1 returned Gli-Sufu antag 0, Mdm2 MdmX PPI 22, CSC inhib -8, GRIN3A LBD mod 0, MPTP block 1 and Beta apoptosis -2.
Screening CN1CCc2c(sc3nc(SCC(=O)N4CCOCC4)n(-c4ccc(Cl)cc4)c(=O)c23)C1 returned Gli-Sufu antag -2, Mdm2 MdmX PPI 0, CSC inhib -4, GRIN3A LBD mod -3, MPTP block 0 and Beta apoptosis -3.
For COc1ccc(NC(=O)/C(Cl)=C(/Cl)S(=O)Cc2ccccc2)cn1 (stereo not given) the results were Gli-Sufu antag 66*, Mdm2 MdmX PPI 98*, GRIN3A LBD mod 0, MPTP block -1, Beta apoptosis 104*, Mdm2-MdmX conf 99* and FLuc counter 1.
`CC1(C(=O)NCC2CC2)CCN1C(=O)C1(c2ccc(Cl)cc2)CC1` (stereo not given) gave MPTP block 1.
`Cc1nn(Cc2c(Cl)cccc2Cl)c(Cl)c1/C=C/C(=O)OCC(=O)NCC(F)(F)F` gave Gli-Sufu antag 25, Mdm2 MdmX PPI 79*, CSC inhib 7, GRIN3A LBD mod -4, MPTP block -6, Beta apoptosis -5 and Mdm2-MdmX conf 25.
O=C(CCCOc1ccc(Cl)cc1Cl)N/N=C/c1ccccc1O was read as Gli-Sufu antag 2, Mdm2 MdmX PPI 76*, CSC inhib 168*, GRIN3A LBD mod 18*, MPTP block 34, Beta apoptosis -4, Mdm2-MdmX conf 82* and FLuc counter 22.
For CC1=CC(C)[C@H](/C=N/n2c(=O)[nH]c3c([nH]c4ccc(C)cc43)c2=O)C(C)C1 (stereo not given in full) the results were Gli-Sufu antag 8, Mdm2 MdmX PPI 86*, CSC inhib 87*, GRIN3A LBD mod 2, MPTP block 1, Beta apoptosis 25 and Mdm2-MdmX conf 7.
Screening Cc1ccc(-n2nnnc2SCC(=O)Nc2ccc3c(c2)COC3=O)cc1C returned Gli-Sufu antag -6, Mdm2 MdmX PPI 51*, CSC inhib 4, GRIN3A LBD mod -19, MPTP block -3, Beta apoptosis 3 and Mdm2-MdmX conf 9.
`CCOC(=O)c1sc(NC(=O)CSc2nnnn2-c2ccccc2)c(C(=O)OCC)c1C` gave Gli-Sufu antag -8, Mdm2 MdmX PPI 10, CSC inhib 14, GRIN3A LBD mod -4, MPTP block 3 and Beta apoptosis 4.
Screening O=Cc1cnc(N2CCOCC2)nc1 returned Gli-Sufu antag 5, Mdm2 MdmX PPI 14, CSC inhib -8, GRIN3A LBD mod 2, MPTP block -1 and Beta apoptosis -14.
COc1ccccc1NS(=O)(=O)c1cc(C)ccc1C was read as Gli-Sufu antag 4, Mdm2 MdmX PPI 10, CSC inhib -3, GRIN3A LBD mod 1, MPTP block 1 and Beta apoptosis -4.
`CC1CCN(S(=O)(=O)N2CCC(C(=O)NCCc3ccccc3)CC2)CC1` gave Gli-Sufu antag 39, Mdm2 MdmX PPI -12, CSC inhib 8, GRIN3A LBD mod -5, MPTP block 2 and Beta apoptosis -2.
Screening CCOc1cc(N2CCOCC2)c(OCC)cc1NC(=O)c1[nH]c(C)c(C(C)=O)c1C returned Gli-Sufu antag 19, Mdm2 MdmX PPI 56*, GRIN3A LBD mod -4, MPTP block 0, Beta apoptosis 2, Mdm2-MdmX conf 38 and FLuc counter 86*.
For CCOc1ccc(OCCC(=O)OCC(=O)Nc2cc(OCC)c(N3CCOCC3)cc2OCC)cc1 the results were Gli-Sufu antag 4, Mdm2 MdmX PPI 50*, GRIN3A LBD mod 1, MPTP block -1, Beta apoptosis -38, Mdm2-MdmX conf 44* and FLuc counter 54*.
For O=C(N/N=C/c1c(Cl)cccc1Cl)c1n[nH]c2c1CCCC2 the results were Gli-Sufu antag -52, Mdm2 MdmX PPI -78, CSC inhib -4, GRIN3A LBD mod -3, MPTP block 3 and Beta apoptosis 7.
For O=C(Nc1ccccc1N1CCOCC1)c1cc(-c2ccncc2)nc2ccccc12 the results were Gli-Sufu antag -2, Mdm2 MdmX PPI 55*, CSC inhib 8, GRIN3A LBD mod -2, MPTP block 0, Beta apoptosis 3, Mdm2-MdmX conf 38 and FLuc counter 82*.
Screening O=C(NCCCNC(=O)c1ccco1)c1cccc(F)c1 returned Gli-Sufu antag -8, Mdm2 MdmX PPI 19, CSC inhib 3, GRIN3A LBD mod 3 and MPTP block -1.
For COc1ccc(C(=O)O/N=C(\N)c2cccc(C)c2)cc1OC the results were Gli-Sufu antag -48, Mdm2 MdmX PPI 96*, CSC inhib -2, GRIN3A LBD mod 18*, MPTP block 1, Beta apoptosis 6, Mdm2-MdmX conf 50* and FLuc counter 137*.
For Cc1ccc(S(=O)(=O)N(CC(=O)NC2CCCC2)c2cccc(C)c2)cc1 the results were Gli-Sufu antag -1, Mdm2 MdmX PPI -22, CSC inhib -8, GRIN3A LBD mod 0, MPTP block 4 and Beta apoptosis 2.
Screening CN1C(c2ccc(F)cc2)=CS/C1=C(/C#N)c1nnc(N2CCOCC2)n1-c1ccccc1 returned Gli-Sufu antag 24, Mdm2 MdmX PPI -6, CSC inhib 30, GRIN3A LBD mod -1, MPTP block 1 and Beta apoptosis 2.
For COc1ccc(-n2c(-c3ccc(Br)cc3)c[n+]3c2CCc2ccccc2-3)cc1 the results were Gli-Sufu antag 86*, Mdm2 MdmX PPI 51*, CSC inhib 7, GRIN3A LBD mod 0, MPTP block 37, Beta apoptosis 104*, Mdm2-MdmX conf 54* and FLuc counter 61*.

Screening data: PubChem, several laboratories
